Pf apPOL block: Pf-apPOL inhibitors, biochemical, fluorescence; Recombinant Pf-apPOL, molecular beacon fluorescence, 1.5 h; inhibition, % at 10 µM; 210,000 tested, 0.25% active
mHTT-CaM PPI inh: mutant huntingtin-calmodulin interaction inhibitors – biochemical, AlphaScreen, primary screen. AlphaScreen His-mHTT/GST-CaM binding, luminescence. inhibition, % at 15 µM. 190,000 tested, 3.6% active. AID 1671202, 2021;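 also: 0% = both proteins with DMSO and 100% = one protein alone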
* = called active by the depositor. A selection: hits, their analogues and other compounds. The true share with any hit is near 3.6%. Rule as the data show it: active = inhibition above about 50%; inactive = the rest.

What do the screens show for `COc1ccc(OC)c(C(c2c(O)c3ccccc3oc2=O)c2c(O)c3ccccc3oc2=O)c1`?
Pf apPOL block: -21; mHTT-CaM PPI inh: 55*

How did Cc1nc(C(=O)Nc2ccc3c(c2)OCCO3)c(C)n1C1CCN(C)CC1 do in these assays?
Pf apPOL block: 3; mHTT-CaM PPI inh: 14

What do the screens show for `Fc1ccc(N2CCN(Cc3cc(F)ccc3F)CC2)cc1`?
Pf apPOL block: 0; mHTT-CaM PPI inh: 16

What do the screens show for `CCc1nc2ccc(I)cc2c(=O)n1-c1ccccc1F`?
Pf apPOL block: 5; mHTT-CaM PPI inh: -1

What do the screens show for `Cc1cccc(-n2c(-c3cccnc3)nc3ccccc3c2=O)c1`?
Pf apPOL block: -10; mHTT-CaM PPI inh: 100*

What do the screens show for `Brc1ccc2c(c1)C1C=CCC1C(c1cccnc1)N2` (configuration not stated)?
Pf apPOL block: -4; mHTT-CaM PPI inh: 85*

What do the screens show for `N/C(=N\[N+](=O)[O-])N1CCN(C(=O)c2cccc([N+](=O)[O-])c2)CC1`?
Pf apPOL block: 2; mHTT-CaM PPI inh: inactive

How did CN(C)CCC(=O)c1ccc(Cl)c(Cl)c1 do in these assays?
Pf apPOL block: -2; mHTT-CaM PPI inh: 100*

What do the screens show for `O=[N+]([O-])c1ccc(N2CCNCC2)cc1NCCO`?
Pf apPOL block: -2; mHTT-CaM PPI inh: 0

Results for CCOc1cc(/C=C/[N+](=O)[O-])cc(I)c1O ?
Pf apPOL block: -2; mHTT-CaM PPI inh: 57*

Results for CC(C)N(CC#CCNC(=O)c1cn(C)nn1)C(C)C ?
Pf apPOL block: -2; mHTT-CaM PPI inh: -15

How did COc1cc2c(cc1OC)-c1c(OC)c(OC)c([N+](=O)[O-])c3c1C(C2)N(C)CC3 (configuration not stated) do in these assays?
mHTT-CaM PPI inh: 57*

What do the screens show for `CC(c1c(O)c2ccccc2oc1=O)c1c(O)c2ccccc2oc1=O`?
Pf apPOL block: 1; mHTT-CaM PPI inh: 5

What do the screens show for `Cc1cc(C)n(C(=O)CN2C(=O)CN=C(c3ccccc3)c3cc(Br)ccc32)n1`?
Pf apPOL block: -11; mHTT-CaM PPI inh: 64*

What do the screens show for `COc1cccc(Cn2nnc(C(=O)O)c2C)c1`?
Pf apPOL block: -2; mHTT-CaM PPI inh: -7

What do the screens show for `COc1ccc2c(c1)C1(CCN(S(=O)(=O)c3ccc(C#N)cc3)C1)C(=O)N2C` (configuration not stated)?
Pf apPOL block: -2; mHTT-CaM PPI inh: -7

What do the screens show for `CC1=Nc2ccccc2C1=Cc1c(O)[nH]c(=O)[nH]c1=O`?
Pf apPOL block: -50; mHTT-CaM PPI inh: 54*

Results for COc1ccc2c(c1)C1(CCN(C(=O)Cc3cccc(F)c3)C1)C(=O)N2 (configuration not stated) ?
Pf apPOL block: -2; mHTT-CaM PPI inh: 17

Results for CN(C)/C=C/c1c(C=O)c2cc([N+](=O)[O-])ccc2n1Cc1ccccc1 ?
Pf apPOL block: -56; mHTT-CaM PPI inh: 100*

How did Cc1nccc2c1[nH]c1ccccc12 do in these assays?
Pf apPOL block: 11

How did CCOc1ccccc1N1CCN(Cc2ccc(F)c(F)c2)CC1 do in these assays?
Pf apPOL block: 3; mHTT-CaM PPI inh: -5

What do the screens show for `O=S(=O)(F)c1ccc(-c2nnc(-c3ccccc3)o2)cc1`?
Pf apPOL block: 3; mHTT-CaM PPI inh: 9

What do the screens show for `N#C/C(=C\c1ccc[se]1)C(N)=S`?
mHTT-CaM PPI inh: 12

What do the screens show for `Cc1c(C#N)c(N)n(CC2CCCO2)c1C` (configuration not stated)?
mHTT-CaM PPI inh: 22

Results for CCN(CC)C(=O)c1ccc2c(c1)C1C=CCC1C(C(=O)O)N2 (configuration not stated) ?
Pf apPOL block: 2; mHTT-CaM PPI inh: 76*

How did Cc1cc([N+](=O)[O-])nn1CC(=O)Nc1ccc(Cl)cc1C(=O)c1ccccc1 do in these assays?
Pf apPOL block: 1; mHTT-CaM PPI inh: 3

Results for CCN(CC)C(=O)Cn1cc(/C=C2\C(=O)NC(=O)N(c3ccccc3F)C2=O)c2ccccc21 ?
Pf apPOL block: -3; mHTT-CaM PPI inh: 62*

Results for COc1ccccc1CN1CCN(Cc2ccccc2C)CC1 ?
Pf apPOL block: 4; mHTT-CaM PPI inh: 4

How did O=C(CN1C(=O)CN=C(c2ccccc2)c2cc(Cl)ccc21)Nc1cccc(C(F)(F)F)c1 do in these assays?
Pf apPOL block: -14; mHTT-CaM PPI inh: 82*

Results for C=C1CC2(C)C(=CC1=O)CCC1C2CCC2(C)C(OC(=O)OCC)CCC12 (configuration not stated) ?
Pf apPOL block: -3

Results for COc1ccc(CC2C(=O)N(C)C(=O)N(C)C2=O)cc1OC ?
Pf apPOL block: 1; mHTT-CaM PPI inh: 2

Results for COc1ccc2c(c1)C1(CCN(C(=O)c3ccc(F)c(F)c3)C1)C(=O)N2C (configuration not stated) ?
Pf apPOL block: -8; mHTT-CaM PPI inh: 6

How did O=c1oc2ccccc2c(O)c1C(c1ccc([N+](=O)[O-])cc1)c1c(O)c2ccccc2oc1=O do in these assays?
Pf apPOL block: -7; mHTT-CaM PPI inh: 71*

Results for Cc1nn(-c2ccccc2)c2c1C(c1ccccc1)SCC(=O)N2 (configuration not stated) ?
Pf apPOL block: -1; mHTT-CaM PPI inh: 24

What do the screens show for `O=C1CC(=O)N(c2cccc(Cl)c2Cl)C(=O)N1`?
Pf apPOL block: -7; mHTT-CaM PPI inh: 3

Results for CC12CN3CC(C)(CN(C1)C3c1ccccn1)C2O (configuration not stated) ?
Pf apPOL block: -15; mHTT-CaM PPI inh: 100*

Results for Cc1ccc(-c2nc3ccccc3c(=O)n2-c2cccnc2)cc1 ?
Pf apPOL block: -8; mHTT-CaM PPI inh: 2

Results for COc1ccccc1-c1nnc(-c2ccc(S(=O)(=O)F)cc2)o1 ?
Pf apPOL block: 0; mHTT-CaM PPI inh: 5

Results for COCCN1CCC(N2CCCN(C(=O)COc3cccc(C)c3)CC2)C1=O (configuration not stated) ?
Pf apPOL block: 1; mHTT-CaM PPI inh: 22

How did O=Cc1cn(Cc2ccc([N+](=O)[O-])cc2)c2ccccc12 do in these assays?
Pf apPOL block: -1; mHTT-CaM PPI inh: 21

What do the screens show for `CN1CCN(Cc2ccc(Cl)nc2)/C1=C(/C(Cl)=C(Cl)Cl)[N+](=O)[O-]`?
Pf apPOL block: -5; mHTT-CaM PPI inh: 7

What do the screens show for `CCN1CC2(OC(=O)c3ccccc3NC(C)=O)CCC(OC)C34C1C(CC23)C1(O)CC(OC)C2CC4C1(O)C2OC` (configuration not stated)?
Pf apPOL block: 4

Results for COc1ccc(C=C2Oc3cc(OC(=O)N(C)C)ccc3C2=O)c(OC)c1OC ?
Pf apPOL block: -8; mHTT-CaM PPI inh: 26

Source: PubChem BioAssay
